# Assay results reported in PubChem BioAssay AID2796 (The Scripps Research Institute Molecular Screening Center, 2010).
# The campaign covered roughly 320,000 compounds. About 8,000 (2.5%) were called active. The sample holds actives, similar compounds and a random draw of the others, so the mix is not that of the screen. Values without a mark were called inactive. No stated cut-off is given here; in the data, active means activation above about 47%; inactive means the rest.
# Target: Aryl hydrocarbon receptor (Homo sapiens) (UniProt P35869)
# Sequence (P35869 whole entry, looked up): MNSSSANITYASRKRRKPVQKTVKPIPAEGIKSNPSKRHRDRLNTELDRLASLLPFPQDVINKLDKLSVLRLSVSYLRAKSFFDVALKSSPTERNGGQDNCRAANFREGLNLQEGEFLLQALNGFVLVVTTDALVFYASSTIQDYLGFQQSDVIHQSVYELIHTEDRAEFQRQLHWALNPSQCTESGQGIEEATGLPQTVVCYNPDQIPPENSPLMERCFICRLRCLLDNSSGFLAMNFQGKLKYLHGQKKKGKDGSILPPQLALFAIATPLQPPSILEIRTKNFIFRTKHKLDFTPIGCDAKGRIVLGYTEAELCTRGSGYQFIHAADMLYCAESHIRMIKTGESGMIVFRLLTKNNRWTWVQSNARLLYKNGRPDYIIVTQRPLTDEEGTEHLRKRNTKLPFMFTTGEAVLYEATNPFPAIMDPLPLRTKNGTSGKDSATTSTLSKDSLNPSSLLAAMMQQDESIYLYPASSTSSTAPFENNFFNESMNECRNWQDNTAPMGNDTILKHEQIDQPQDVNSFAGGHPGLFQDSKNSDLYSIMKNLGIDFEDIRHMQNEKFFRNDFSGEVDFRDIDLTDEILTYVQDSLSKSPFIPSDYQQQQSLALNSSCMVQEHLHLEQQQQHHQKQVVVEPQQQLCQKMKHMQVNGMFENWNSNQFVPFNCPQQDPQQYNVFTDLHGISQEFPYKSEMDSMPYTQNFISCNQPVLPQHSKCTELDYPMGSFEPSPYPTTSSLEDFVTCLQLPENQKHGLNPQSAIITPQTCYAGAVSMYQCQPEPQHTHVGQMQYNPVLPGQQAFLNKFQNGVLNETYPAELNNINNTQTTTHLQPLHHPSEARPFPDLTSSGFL
# Test: AHR activators, primary screen, cell-based, luminescence, luciferase reporter, human (AID 2796);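 further: 0% = vehicle wells and 100% = reference agonist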
# Settings: AHR-responsive luciferase reporter cells, at 5 µM, hits give high values
row,Compound,activation
1,CCC(=O)Nc1nc2ccccc2n1Cc1ccccc1C,2.17%
2,Nc1c(C(=O)c2cccs2)sc2nsc(SCCN3CCCCC3)c12,25.2%
3,CN(CC(=O)Nc1ccc(Cl)cc1)CC(=O)Nc1cccc2ccccc12,5.21%
4,Cc1nc(COc2cc3oc(=O)cc(C)c3cc2Cl)cs1,48.1% (active)
5,Cc1cs/c(=N\N=C\c2ccc(O)cc2)n1Cc1ccco1,59.4% (active)
6,N#CC1=C(N)Oc2c(ccc3cccnc23)C1c1ccncc1 (centres undefined),-0.63%
7,O=C(CSc1cccc2cccnc12)N/N=C/c1cccnc1,150% (active)
8,CN(Cc1cccc2ncccc12)C(=O)CC1C(=O)NCCN1Cc1ccc(F)cc1 (centres undefined),-0.17%
9,Cc1cccc(C)c1NC(=O)CNC(=O)c1c(C)nn(-c2ccccc2)c1C,0.83%
10,CC(C)NS(=O)(=O)c1ccc(NC(=O)c2cccnc2)cc1,0.76%
11,Cc1ccc(C(=O)NCC(=O)OCC(=O)NC2CCCCCCC2)cc1,0.7%
12,COc1ccc(N2C(=O)c3cccc4cccc(c34)C2=O)nn1,65% (active)
13,Cc1csc(=Nc2ccccc2)n1CCO,4.51%
14,O=C(N/N=C/c1ccc2c(c1)OCO2)C(=O)N1CCCC1,38.1%
15,COC(=O)c1ccc(CNC(=O)c2ccc(S(=O)(=O)N3CCCCCC3)cc2)cc1,-0.2%
16,O=C(Nc1cccc(F)c1)c1cc(-c2ccco2)nc2ccccc12,33.2%
17,COc1ccc(C(C(O)C(=O)c2c[nH]c3ccccc23)N2CCN(c3ccccc3)CC2)cc1 (centres undefined),12.8%
18,CC(C)(C)c1cc(C(=O)NCc2cccnc2)ccn1,5.21%
19,CCCC(=O)N=c1sc2cccc(F)c2n1C,5.82%
20,O=C(Nc1nc(-c2cccnc2)cs1)c1ccccc1F,11.7%
21,COc1ccccc1Oc1ccc(N/C=C2/CCCC2=O)cc1,0.2%
22,CC(=O)Nc1ccc(-c2nc3ccccc3o2)cc1,80.5% (active)
23,O=S(=O)(Nc1cc(S(=O)(=O)N2CCOCC2)ccc1N1CCCC1)c1cccs1,1.52%
24,Cc1ccc(NC(=O)c2cc(-c3ccccc3O)n[nH]2)cc1C,-2.85%
25,COc1cc2ccccc2cc1C(=O)Nc1ccc(N2CCOCC2)cc1,95.9% (active)

row,Compound,activation
1,CC(C)(C)c1ccc(C(=O)NCc2ccco2)cc1,9.26%
2,O=C(CN(c1ccc2c(c1)OCCO2)S(=O)(=O)c1ccccc1)Nc1ccc2c(c1)OCO2,79.1% (active)
3,COc1ccc(S(=O)(=O)NC(C)c2ccccc2)cc1C(=O)N1CCCCC1 (centres undefined),2.64%
4,Cc1ccc(-c2noc(CNC(=O)c3ccoc3C)n2)cc1,6.22%
5,COc1ccc(NC(=O)C(CC(C)C)NC(=O)C2CCC(C)CC2)cc1 (centres undefined),1.21%
6,Cc1cc(=O)oc2cc(NC(=O)C(C)Oc3ccccc3)ccc12 (centres undefined),2.24%
7,COCCN(Cc1cc2cc3c(cc2nc1Cl)OCO3)C(=O)c1cccc(C)c1,11.9%
8,CCOC(=O)c1ccc(NC(=O)Cc2cccs2)cc1,0.34%
9,CC(C)OC(=O)Cn1nc(C(F)(F)F)c2c1CCCC2,-2.63%
10,COCCN(CCOC)S(=O)(=O)c1ccc(C(=O)Nc2nc3c(s2)CCc2ccccc2-3)cc1,11.6%
11,COc1cc(/C=N\NC(=O)c2nonc2N)c(OC)cc1Br,15.2%
12,Cc1nn(Cc2ccc(Cl)cc2)c(Cl)c1/C=N/NC(=O)c1cccnc1,96.6% (active)
13,CCSc1nsc(NC(=O)Nc2ccccc2OC)n1,-2.87%
14,COC(=O)Cn1nc(-c2ccccc2)c2cc(Cl)ccc21,1.76%
15,O=C(NNC(=S)Nc1ccc(Br)cc1Cl)c1ccco1,2.47%
16,Brc1ccccc1C1N=C(c2ccccc2)NO1 (centres undefined),50.1% (active)
17,Brc1cnc2ccccc2c1N1CCCCC1,-3.31%
18,O=C(NC(C(=O)NCCN1CCOCC1)C12CC3CC(CC(C3)C1)C2)C1CCCCC1 (centres undefined),2.26%
19,COc1cccc(NC(=O)NCCN2CCCCC2)c1,2.06%
20,CCC(c1nnnn1C1CCCC1)N(Cc1cccs1)Cc1cc2cccc(C)c2[nH]c1=O (centres undefined),54.6% (active)
21,Cc1ccc(S(=O)(=O)N(C)C)cc1NC(=O)CN1c2cccc3cccc(c23)S1(=O)=O,5.14%
22,COc1cc2[nH]c(=S)n(CCN3CCCCC3C)c(=O)c2cc1OC (centres undefined),7.8%
23,CC(=O)Nc1cccc(-c2csc(Nc3cccc(C)n3)n2)c1,61.1% (active)
24,Cc1nn(Cc2ccccc2)c(C)c1C(=O)NCCCN1CCCC1=O,2.56%
